PLK1 PBD inh: inhibitors of human PLK1 polo-box domain binding. Potency, µM, for inactives: max response, negative = inhibition, most hits filed as inhibitors. Plk1 PBD binding of FITC phosphopeptide, fluorescence polarization. P53350. 2.8% of 360,000 active; also: potency is read from the fitted curve at half-maximal effect; series mostly up to about 57 µM; % is scaled to controls: 0 for no effect and ±100 for the full control effect; nearly all actives have a fitted effect of over 65% in size
Target sequence (P53350 whole entry, looked up, the tested form may be a part): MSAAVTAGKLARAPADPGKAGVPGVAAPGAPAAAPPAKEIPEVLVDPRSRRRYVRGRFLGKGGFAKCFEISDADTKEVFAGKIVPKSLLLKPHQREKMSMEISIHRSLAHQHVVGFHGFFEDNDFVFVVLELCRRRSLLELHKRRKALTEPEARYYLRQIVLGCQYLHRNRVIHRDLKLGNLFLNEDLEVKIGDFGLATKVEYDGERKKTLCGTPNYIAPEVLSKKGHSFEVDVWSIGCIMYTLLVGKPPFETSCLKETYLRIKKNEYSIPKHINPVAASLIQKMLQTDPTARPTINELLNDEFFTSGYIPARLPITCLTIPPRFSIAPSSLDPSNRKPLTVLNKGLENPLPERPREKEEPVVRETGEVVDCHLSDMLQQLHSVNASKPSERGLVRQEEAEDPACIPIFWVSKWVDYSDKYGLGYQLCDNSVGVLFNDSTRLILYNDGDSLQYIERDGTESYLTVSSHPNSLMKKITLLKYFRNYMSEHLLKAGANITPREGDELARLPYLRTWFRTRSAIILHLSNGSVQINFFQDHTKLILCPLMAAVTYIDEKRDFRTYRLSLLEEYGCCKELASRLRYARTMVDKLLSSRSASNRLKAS
Tb PFK inh: inhibitors of T. brucei phosphofructokinase; O15648; T. brucei PFK, ADP-Glo luminescence; Potency, µM (series often up to 57.5 µM), for inactives: at the top dose activity, negative = inhibition, most hits filed as inhibitors; 0.17% of 330,000 active;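 also: potency is read from the fitted curve at half-maximal effect; 0% = uninhibited 1x PFK enzyme wells and -100% = no-enzyme wells; nearly all actives have a fitted effect of over 60% in size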
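1.25 nM PFK with 0.5 mM F6P and 0.1 mM ATP in 0.1 M TEA pH 8.0, 5 mM MgCl2, incubated 45 min at room temperature; ADP measured by ADP-Glo luminescence; compounds titrated up to 57 uM.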
BRCA1 expr act: BRCA1 expression activation; AID 624202; 1.1% of 380,000 active; MCF7-BRCA1-FFLuc reporter, luminescence, 48 h; response scale: scaled: vehicle 0%, 10 µM genistein 100%; Potency, µM (doses to about 46.1 µM), for the others: top-dose activation, most hits filed as activators; also: potency is read from the fitted curve at half-maximal effect; nearly all actives have a fitted effect of over 80% in size
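Using MCF7 cells harboring a BRCA1 firefly luciferase reporter, plated 2 h before compound pinning, the screen measured luminescence after 48 h incubation. Responses were normalized to DMSO and 10 microM genistein, then fitted for concentration-effect.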
VDR inh: vitamin D3 receptor (human) inhibition; P11473; VDR-SRC2-3 peptide fluorescence polarization, 2 h; 0.93% of 400,000 active; Potency, µM, for the others: max response, negative = inhibition, actives largely listed as inhibitors; also: potency is read from the fitted curve at half-maximal effect; % is scaled to controls: 0 for no effect and ±100 for the full control effect
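After 23 nl compound addition and a short centrifugation, plates sat for 2 hours at ambient temperature; polarization of fluorescence then indicated loss of VDR binding to peptide SRC2-3.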
USP1 UbRho: validation of human USP1/UAF1 inhibitors; Potency, µM (highest dose often 56.8 µM), for inactives: top-dose activity change, negative = inhibition, usual class: inhibitors; shares compounds with VDR inh; 50% of 50 active; Ub-Rhodamine cleavage, fluorescence kinetic read
VDR confirm: confirmation of human vitamin D receptor inhibitors; shares compounds with VDR inh; VDR-coactivator inhibition assay, qHTS confirmation; 89% of 840 active; Potency, µM, most hits filed as inhibitors; also: potency is read from the fitted curve at half-maximal effect
VDR FP fluor: VDR (human) coactivator binding inhibition, fluorescein polarization; VDR-coactivator binding, fluorescein fluorescence polarization; Potency, µM (highest dose often 57.1 µM), inactives show top-dose activity change, negative = inhibition, hits mostly inhibitors; shares compounds with VDR inh; 48% of 840 active; also: potency is read from the fitted curve at half-maximal effect
VDR bla reporter: VDR (human) inhibition, cell-based beta-lactamase validation | Potency, µM (titrated, usually from 46.1 µM), inactives show at the highest dose activity change, negative = inhibition, most hits filed as inhibitors | 23% of 840 active | shares compounds with VDR inh | VDR beta-lactamase reporter cells, FRET ratio; cells co-treated with VDR agonist LG190178; also: potency is read from the fitted curve at half-maximal effect; % is scaled to controls: 0 for no effect and ±100 for the full control effect
VDR viability: cytotoxic in counter-screen for VDR inhibitors. shares compounds with VDR inh. cytotoxicity counter-screen, cell viability, qHTS. Potency, µM (titrated, usually from 48.3 µM), for the others: at the highest dose activity change, negative = cytotoxicity, most hits filed as cytotoxic. 18% of 840 active;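 also: potency is read from the fitted curve at half-maximal effect; plate controls were DMSO for no effect and high-concentration cycloheximide for full effect; nearly all actives have a fitted effect of over 75% in size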
Active calls of the source: *; ? = inconclusive; . = not tested or not shown; [ ] = dose if it differs, or a comment. Only some compounds are listed: those with a hit (about 3.9% of all), similar ones and a draw of the others. Calls follow the shape of the dose curve; as a rule, active = well fitted curve in the direction sought with a large enough effect; inconclusive = small, poorly fitted or top-dose-only effect, or another doubt; inactive = no such curve, though single readings can be large; an effect the other way counts as inactive or inconclusive.

SMILES | PLK1 PBD inh | Tb PFK inh | BRCA1 expr act | VDR inh | VDR confirm | VDR FP fluor | VDR bla reporter | VDR viability | others
COc1cccc(NC(=O)C2CCOC2=O)c1 (centres undefined) | 1% | . | -4% | -16% | . | . | . | .
COc1ccc(/C=C/C(=O)c2ccc([N+](=O)[O-])o2)cc1OC | ? | 2% | -75% | 18µM* | 3.5* | 3.5µM* | 3.3µM* | 17µM*
CN1CCN(CCCN2c3ccccc3Sc3ccc(C(F)(F)F)cc32)CC1 | -5% | 4% | -50% | ? | . | . | . | . | USP1 UbRho=?
Cc1ccc(C(=O)/C=C\C(=O)c2ccc(C)cc2)cc1 | 6.7µM* | -21% | 0% | 79µM* | 30* | ? | ? | 22%
O=C(Nc1cccc2cccnc12)c1ccc(-c2cccc(Cl)c2)o1 | . | . | -40% | 10% | . | . | . | .
CCCc1nnc(NC(=O)c2nc(S(=O)(=O)Cc3ccc(C)cc3)ncc2Cl)s1 | -21% | 3% | -16% | 28µM* | ? | 7.9µM* | 18µM* | 21µM*
O=C(CNC(=O)c1cccs1)OCc1ccc(Br)cc1 | 1% | -29% | 17% | 11% | . | . | . | .
Nc1nc(COc2ccccc2C=O)nc(Nc2ccccc2)n1 | 8% | 3% | 73% | -3% | . | . | . | .
O=C(Nc1nnc(COc2ccc(Cl)cc2)s1)c1ccco1 | 2.7µM* | ? | 5% | 28µM* | 4.2* | ? | -17% | -6%
Cc1ccc2c(c1)C(=O)C(=O)N2Cc1ccc(C(F)(F)F)cc1 | ? | 0% | -25% | 25µM* | 17* | 10µM* | -9% | ?
O=C(CCS(=O)(=O)c1nc(-c2ccc3c(c2)OCO3)cc(C(F)(F)F)n1)Nc1ccc(F)c(Cl)c1 | . | . | . | 8.9µM* | 7.1* | 7.9µM* | 23µM* | ?
Nc1nc2ncn(COCCO)c2c(=O)[nH]1 | . | . | 16% | . | . | . | . | .
Oc1ccccc1/C=N/n1c(COc2ccccc2)n[nH]c1=S | ? | -17% | 0% | -2% | . | . | . | .
CCOc1cc(/C=C2/C(=O)ON=C2C)ccc1OCc1ccc(F)cc1 | ? | 8% | 5% | 79µM* | ? | 157% | -5% | -34%
CC(Sc1nnc(N)s1)C(=O)Nc1ccc2c(c1)OCO2 (centres undefined) | -18% | 10% | -28% | 28% | . | . | . | .
O=C(Nc1ccncc1)Nc1ccc(F)cc1F | -2% | -18% | 38% | -16% | . | . | . | .
Cc1cc2nc3ccc(N(C)C)cc3nc2cc1N | ? | . | 2% | 79µM* | 19* | 92% | 18% | ?
O=C1Nc2ccc(Br)cc2/C1=C/C(=O)c1ccc2c(c1)OCO2 | ? | -7% | -64% | 40µM* | ? | ? | ? | ?
CCCCOC(=O)NS(=O)(=O)c1sc(CC(C)C)cc1-c1ccc(Cn2c(CC)nc3c(C)cc(C)nc32)cc1 | . | 3% | . | -3% | . | . | . | . | USP1 UbRho=?
COc1ccc(-c2cc(-c3ccccc3O)[nH]n2)cc1OC | 2% | 2% | ? | -6% | . | . | . | .
COc1cc2c(cc1OC)-c1cc3nc4ccccc4nc3n1C(C)(C)C2 | . | . | . | 7.1µM* | 20* | ? | ? | -8% | USP1 UbRho=47µM*
CCCNC(=O)c1nnsc1S(=O)c1ccc(Cl)cc1 (centres undefined) | 0.75µM* | -26% | -24% | ? | 0.89* | 1µM* | 13µM* | 21µM*
CC(=O)Nc1sc(N/N=C\c2ccccc2)nc1-c1cccs1 | ? | -2% | 1% | 32µM* | 3.4* | ? | -2% | -10%
Cc1cccc(NC(=O)c2c(NC(=O)C(F)(F)F)sc3c2CCCCC3)c1 | . | . | . | 10% | . | . | . | .
CC(C)c1nnc(NC(=O)c2nc(S(=O)(=O)Cc3ccccc3)ncc2Cl)s1 | ? | -1% | -41% | 16µM* | 9.5* | 7.9µM* | 6.5µM* | 15µM*
SMILES | PLK1 PBD inh | Tb PFK inh | BRCA1 expr act | VDR inh | VDR confirm | VDR FP fluor | VDR bla reporter | VDR viability | others
Cc1ccc(S(=O)(=O)N2[C@@H](CO)CO[C@H]2CC(=O)c2cccc3ccccc23)cc1 | 0% | . | . | . | . | . | . | .
O=C(/C=C/c1ccccc1)c1ccccc1 | -11% | -11% | 17% | 18µM* | 16* | 11µM* | 26µM* | ?
Cc1cccc(C)c1NC(=O)C(c1ccncc1)n1c(=O)c(-c2ccco2)nc2ccccc21 (centres undefined) | -21% | . | . | . | . | . | . | .
COc1cc(/C=C2\C(=O)N(c3ccc(S(N)(=O)=O)cc3)N=C2C)ccc1OC(=O)c1ccco1 | 3.8µM* | -11% | -16% | ? | 10* | 3.5µM* | -11% | -18%
CN(C)c1ccc(NC(=S)NC(=O)/C=C/c2ccc(Cl)cc2)cc1 | ? | -2% | ? | -7% | . | . | . | .
CCc1oc2ccccc2c1C(=O)CCN1CCCCC1 | 12µM* | -5% | -68% | ? | 7.1* | 4µM* | -11% | 2%
Cc1ccc(-c2nn(-c3ccccc3)cc2C=C2C(=O)CC(C)(C)CC2=O)cc1 | 0.67µM* | -6% | 6.3µM* | 25µM* | ? | 3.5µM* | 17% | -15%
O=c1[nH]cc(CCc2ccccc2)c(=O)[nH]1 | -4% | . | -7% | . | . | . | . | .
CC(C)=CCSc1nnc([C@@H](NC(=O)OC(C)(C)C)C(C)C)o1 | -15% | -2% | 5% | -16% | . | . | . | .
CCOC(=O)N1C(=O)[C@](CC)(c2ccccc2)N1C(=O)OCC | 17µM* | -1% | -3% | 79µM* | ? | ? | 21% | -5%
C#CCOc1c(Cl)cc(/C=C2/C(=O)ON=C2C)cc1OCC | 6µM* | 1% | -8% | ? | 7.9* | 7.9µM* | -4% | 10%
N#CC1=C(SCC(=O)Nc2ccccc2)NC(=O)CC1c1ccco1 (centres undefined) | -13% | . | ? | -11% | . | . | . | .
Cn1cnc([N+](=O)[O-])c1NC(C)(C)C | -7% | -8% | -34% | -8% | . | . | . | .
C=C(C(C)=O)C(O)/C=C/c1ccco1 (centres undefined) | . | . | . | 6% | . | . | . | .
CC1(C)OC2C(CO)OC(n3cnc4c(=S)nc(N)[nH]c43)C2O1 (centres undefined) | ? | . | -16% | . | . | . | . | .
N#Cc1c(N)nc2c(c1N)CC(CO)O2 (centres undefined) | -4% | 5%[0.46 µM] | 0% | 8% | . | . | . | .

Screens from PubChem BioAssay.
